According to PubChem BioAssay (Tox21):
Where “and” joins values, the source holds several entries; their conditions need not be identical. Identical values can stand only once. Results filed as inconclusive are left out. Entries that show only a call come without a potency. A structure can be active in one record and inactive in another. Calls of active or inactive are those of the source. Calls come from the whole dose curve; as a rule, active = well fitted inhibition curve with a large enough effect in the repeat runs; inconclusive = weak or mixed curves; inactive = no such curve, though single readings can be large or run the other way.

Test: qHTS assay to identify small molecule antagonists of the estrogen related receptor (ERR) signaling pathway from Tox21 library (AID 1224848); note: nearly all actives have a fitted effect of over 50% in size
Conditions: ERR reporter cell line, luciferase antagonist mode, 18 h; series mostly up to 92.4 µM
Excerpt: U.S. Tox21 Program National Center for Advancing Translational Sciences [NCATS] NIH Chemical Genomics Center [NCGC] U.S. Environmental Protection Agency [EPA] National Institutes of Environmental Health Sciences [NIEHS] National Toxicology Program [NTP] U.S. Food and Drug Administration [FDA] Tox21 Assay Overview: Estrogen related receptors (ERRs), the first orphan nuclear receptors discovered, play an important role in the control of cellular energy metabolism. ERRs are required for high-energy production in response to the environmental challenges. ERR-alpha was also identified as an adverse marker for breast cancer progression; ERR-alpha-positive tumors have a poor prognosis. To screen and to identify environmental compounds that perturb the ERR signaling pathways could provide valuable information for potential therapeutic or preventive measures in the treatment of metabolic disease. For identifying ERR antagonists, ERR cell line (provided by NTP) has been used to screen Tox21 10K library.
Tox21 Assay Protocol Summary: The ERR cells were dispensed at 2,000 cells/5 ul/well in 1536-well white plates using a Multidrop dispenser. After the assay plates were incubated at a 37 C/5% CO2 incubator for 6 hours, 23 nL of compounds dissolved in DMSO, positive and negative controls or DMSO only was transferred to the assay plate by a pin tool. The plates were incubated at 37 C for 18 hours. 4 ul/well of One-Glo reagent was added into the assay plates using a Flying Reagent Dispenser. After 30-minute incubation at room temperature, the luminescence intensity in the plates was measured using a ViewLux plate reader.
Potency is the fitted concentration of half-maximal effect.

Q: For `CC(=O)CCc1ccccc1`, which Potency is on record?
A: inactive

Q: Which Potency does the source give for `CCCCOCCO` here?
A: inactive

Q: For `C=C(C)C(=O)OCCCCCCCCCCCC`, which Potency is on record?
A: inactive

Q: Which Potency does the source give for `ClC1=C(Cl)C(Cl)(Cl)C(Cl)=C1Cl` here?
A: inactive

Q: With `O=C1O[C@H](CO)[C@@H](O)[C@H](O)[C@H]1O` as the compound, how does the Potency read?
A: inactive

Q: Which Potency does the source give for `NC(=O)/N=N/C(N)=O` here?
A: inactive

Q: For `c1ccc2ccccc2c1`, which Potency is on record?
A: inactive

Q: For `O=[N+]([O-])C(CO)(CO)CO`, which Potency is on record?
A: inactive

Q: Which Potency does the source give for `C=C1C2CCC(C2)C1(C)C` (stereo not given) here?
A: inactive

Q: For `CCCCCCCCCC(=O)O`, which Potency is on record?
A: inactive

Q: For `CC(C)(N=C=O)c1cccc(C(C)(C)N=C=O)c1`, which Potency is on record?
A: 54 µM (active) and inactive

Q: For `Clc1cc(Cl)c(Cl)cc1Cl`, which Potency is on record?
A: inactive

Q: For `CCCCC(CC)COC(C)=O` (stereo not given), which Potency is on record?
A: inactive

Q: For `CC#C[C@]1(O)CC[C@H]2[C@@H]3CCC4=CC(=O)CCC4=C3[C@@H](c3ccc(N(C)C)cc3)C[C@@]21C`, which Potency is on record?
A: 26.6 µM (active)

Q: Which Potency does the source give for `O=S(=O)(Oc1ccc(Cl)cc1Cl)c1ccccc1` here?
A: inactive

Q: For `C[C@@H](O)[C@H]1C(=O)N2C(C(=O)O)=C(S[C@@H]3CN[C@H](C(=O)N(C)C)C3)[C@H](C)[C@H]12`, which Potency is on record?
A: inactive

Q: For `CCOC(=O)/C=C\C(=O)OCC`, which Potency is on record?
A: inactive

Q: Which Potency does the source give for `Cc1cc(O)c2c(c1)C(=O)c1cc(O)cc(O)c1C2=O` here?
A: inactive and 54.5 µM (active)

Q: For `O=C(O)c1cc(-c2ccccc2)nc2ccccc12`, which Potency is on record?
A: inactive

Q: Which Potency does the source give for `O=c1c(-c2ccc(O)cc2)coc2cc(O)ccc12` here?
A: inactive

Q: Which Potency does the source give for `CCCCC(CC)COC(=O)/C=C\C(=O)OCC(CC)CCCC` (stereo not given) here?
A: inactive

Q: With `COC(=O)c1ccccc1O` as the compound, how does the Potency read?
A: inactive

Q: For `C=C(C#N)C(=O)OCC`, which Potency is on record?
A: inactive

Q: Which Potency does the source give for `Nc1cc(-c2ccncc2)c[nH]c1=O` here?
A: inactive

Q: Which Potency does the source give for `CCCCCCOC(C)=O` here?
A: inactive

Q: Which Potency does the source give for `Oc1c(Cl)cc(Cl)c(Cl)c1Cl` here?
A: 53.3 µM (active) and 48.6 µM (active)

Q: Which Potency does the source give for `O=C1CCCCC1` here?
A: inactive

Q: With `CC1(C)O[C@@H]2C[C@H]3[C@@H]4C[C@H](F)C5=CC(=O)CC[C@]5(C)[C@H]4[C@@H](O)C[C@]3(C)[C@]2(C(=O)CO)O1` as the compound, how does the Potency read?
A: inactive

Q: Which Potency does the source give for `CCCCNC(N)=O` here?
A: inactive

Q: For `O=C(Cl)c1c(Cl)c(Cl)c(C(=O)Cl)c(Cl)c1Cl`, which Potency is on record?
A: inactive

Q: With `OC[C@@H](O)[C@H](O)[C@H](O)[C@@H](O)CO` as the compound, how does the Potency read?
A: inactive

Q: For `CCCCC(CC)COC(=O)CCCCCCCC(=O)OCC(CC)CCCC` (stereo not given), which Potency is on record?
A: 7.7 µM (active) and inactive

Q: With `OC[C@@H](O)[C@@H](O)[C@H](O)[C@@H](O)CO` as the compound, how does the Potency read?
A: inactive

Q: With `O=S(=O)(O)CCS` as the compound, how does the Potency read?
A: inactive

Q: Which Potency does the source give for `CCCCC(CC)C(=O)OCCOCCOCCOC(=O)C(CC)CCCC` (stereo not given) here?
A: inactive

Q: For `O=C(c1cc(O)c(O)c(O)c1)c1ccc(O)c(O)c1O`, which Potency is on record?
A: inactive

Q: For `NCCNCCNCCNCCN`, which Potency is on record?
A: inactive

Q: For `CC1Cc2ccccc2N1NC(=O)c1ccc(Cl)c(S(N)(=O)=O)c1` (stereo not given), which Potency is on record?
A: inactive

Q: For `CCc1ccc(O)cc1`, which Potency is on record?
A: inactive

Q: For `CCOC(=O)[C@H](CCc1ccccc1)N[C@@H](C)C(=O)N1Cc2ccccc2C[C@H]1C(=O)O`, which Potency is on record?
A: inactive
